In PubChem BioAssay AID540277 (National Center for Advancing Translational Sciences (NCATS), 2011):
Out of some 320,000 compounds screened, about 55 (0.02%) were called active. Not shown: some 3% with an inconclusive outcome. Cut-off read from the data, not from the text of the source: active = potentiation above about 80%; inconclusive = between about 30% and that limit; inactive = weaker than that. The list comes from a sample in which actives are over-represented; it also holds similar structures and randomly drawn compounds.

The compounds below were run against Transient receptor potential cation channel subfamily V member 1 (Homo sapiens) (UniProt Q8NER1) (assay: HTS Assay for Compounds that Act as Potentiators of the Vanilloid Receptor 1). Conditions: TRPV1-expressing cells, Fluo-8 calcium influx, capsaicin EC20 potentiation; at 8.33 µM; stronger effect = higher value.
Source text: The transient receptor potential ion channel, family V, number 1, (TRPV1) is one of the most important molecular transducers of painful stimuli and a potential target for analgesic drug development. Although recent clinical trials with orthosteric antagonists have not produced a successful drug because of a hyperthermia side effect and their tendency to block thermal noxious pain, this ion channel is undeniably well placed in the pain pathway, and the idea of blocking pain signals before they enter the CNS is an excellent concept and of proven efficacy when TRPV1 agonists are used. We propose a new approach involving allosteric modulation to impose an activity-dependent constraint within the context of inflammation and tissue damage that would alter the responsiveness of the channel in a way that an orthosteric vanilloid antagonist cannot achieve. We believe that the allosteric modulator approach has not been explored for this target. The main goal of this proposal is to identify additional, new, potent allosteric modulators of TRPV1 that can be used to investigate TRPV1 function. Our recent report provides evidence of proof of concept, but the compounds are just at the edge of utility in terms of potency. […] The question of whether they can be used as analgesic agents is complex, but if suitable compounds are identified then testing for analgesic properties will be conducted. NIH Chemical Genomics Center [NCGC] NIH Molecular Libraries Probe Centers Network [MLPCN] MLPCN Grant: MH089480-1A1 Assay Submitter (PI): Michael Iadarola, National Institute of Dental and Cranofacial Research
Upon TRPV1 activation in TRPV1 cells, the channel opens and extracellular cations flow through the channel into the cytosol. A calcium binding dye (Fluo-8) becomes fluorescent when bound to calcium. This dye is pre-loaded into cells and is used as a marker for calcium influx. The amount of accumulated calcium is precisely quantified using the FDSS kinetic reader and the calcium dye. For the HTS assay, freshly prepared cells are plated at a density of 2000/well in 3 ul medium in 1536-well plates and cultured overnight at 35.5C. Cells will be loaded with 1 ul of the homogeneous calcium dye (ABD Bioquest) at room temperature for 40 to 90 minutes. Plates will be loaded into the FDSS kinetic reader and a 1 sec / cycle for 10 second baseline signal will be measured. Compound library will then be added with a pintool at 23 nl and measured kinetically for 3 minutes. This portion of the read is considered the agonist portion of the screen. Following the 3 minutes of incubation, an on board pipettor will deliver 1 ul of capsaicin for a final concentration equal to the EC20. Signal will be measured kinetically for an additional 2 minutes. This portion of the read is considered the allosteric enhancer portion of the screen. The FDSS reader has a standard filter set capable of measuring calcium bound Fluo-8 (ex=480 and em=520 nm).
Note: 0% is about no effect.

Sequence of Transient receptor potential cation channel subfamily V member 1 (Homo sapiens) (Q8NER1 whole entry, looked up): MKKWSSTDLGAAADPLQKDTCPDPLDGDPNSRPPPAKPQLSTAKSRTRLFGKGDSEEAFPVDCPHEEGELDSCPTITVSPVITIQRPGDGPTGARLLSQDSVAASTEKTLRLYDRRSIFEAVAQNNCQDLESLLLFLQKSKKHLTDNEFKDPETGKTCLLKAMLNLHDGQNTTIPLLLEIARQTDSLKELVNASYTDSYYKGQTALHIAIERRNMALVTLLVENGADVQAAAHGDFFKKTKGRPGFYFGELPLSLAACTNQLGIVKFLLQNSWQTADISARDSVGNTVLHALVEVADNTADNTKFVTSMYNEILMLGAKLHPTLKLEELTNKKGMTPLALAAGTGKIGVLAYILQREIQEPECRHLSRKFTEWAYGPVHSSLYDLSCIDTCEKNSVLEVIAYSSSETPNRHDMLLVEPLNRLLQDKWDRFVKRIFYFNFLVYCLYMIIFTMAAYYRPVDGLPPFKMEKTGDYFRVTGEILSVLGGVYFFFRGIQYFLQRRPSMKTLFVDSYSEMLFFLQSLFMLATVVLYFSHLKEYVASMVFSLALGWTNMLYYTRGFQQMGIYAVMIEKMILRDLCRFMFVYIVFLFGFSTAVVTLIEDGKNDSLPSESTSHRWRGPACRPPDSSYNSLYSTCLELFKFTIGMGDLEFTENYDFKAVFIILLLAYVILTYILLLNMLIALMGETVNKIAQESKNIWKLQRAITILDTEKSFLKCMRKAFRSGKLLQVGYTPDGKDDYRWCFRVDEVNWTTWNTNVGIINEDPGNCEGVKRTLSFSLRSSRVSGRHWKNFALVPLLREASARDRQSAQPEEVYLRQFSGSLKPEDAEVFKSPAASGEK

potentiation, inactive:
COc1ccc(C(=O)N2CCN(c3ccc(C(C)=O)cc3F)CC2)cc1S(=O)(=O)NC1CC1 -8.79%
CN(C)S(=O)(=O)c1cccc(NC(=O)COc2ccc3ccccc3c2)c1 2.88%
CCOCc1c(C(=O)N2CCN(Cc3ccc(Br)s3)CC2)oc2ccccc12 -19.8%
O=C(Nc1ccc2c(c1)OCO2)C1CC1(Cl)Cl (stereo not given) -2.21%
O=C(O)c1ccccc1N=N/C(=N/Nc1cc(S(=O)(=O)O)ccc1O)c1ccccc1 1.2%
Cc1ccc(NC(=O)C(c2ccccc2)N2CCN(C(=O)c3ccco3)CC2)cc1 (stereo not given) 4.79%
CC1CCc2sc(C(=O)NCC(c3ccco3)N3CCCCC3)cc2C1 (stereo not given) -4.62%
CN(CC(=O)NC1CCN(Cc2ccccc2)CC1)S(=O)(=O)c1ccc(Cl)s1 6.87%
O=C(COC(=O)c1cccc(Cl)c1)NC1CCCCCCC1 -13.9%
CC(C)N(Cc1nnc(-c2ccccc2Br)o1)C(=O)c1cc(Cl)nc2ccccc12 -18.4%
COc1ccc(-c2cc3ncccc3cn2)cc1 -0.0866%
CCOC(=O)C1=C(COC(=O)[C@H](C)NS(=O)(=O)c2ccccc2F)NC(=O)NC1C (stereo not given in full) -3.56%
Cn1c(SCC(=O)Nc2ccc(N3CCOCC3)cc2)nnc1C(F)(F)F 1.26%
O=C(COC(=O)CNC(=O)C1CCCCC1)NCc1ccccc1 -6.14%
CCN(CC(=O)Nc1ccc(OC)cc1)C(=O)c1ccc(Cl)c(S(=O)(=O)N2CCCC2)c1 0.452%
COc1ccc(CN2CCc3nc(Nc4ccccc4)ncc3C2)c(OC)c1OC 1.32%
Oc1ccc(Cl)cc1C1C=C(c2ccc3c(c2)OCO3)NC(c2ccc(F)c(Br)c2)N1 (stereo not given) 3.03%
Cc1ccc(-c2ccc(/C=C(\C#N)C(N)=S)o2)c([N+](=O)[O-])c1 -9.36%
CCN(CC)S(=O)(=O)c1ccc(OC)c(NC(=O)CCc2c(C)noc2C)c1 -15%
O=C(COC(=O)Cc1ccccc1F)NCCc1ccccc1 -16%
